Source: PubChem BioAssay AID1159580 (chemical genetic matrix, 2015)
Among all 5,500 compounds or so, about 2,000 (36%) were called active. Not shown: some 18% with an inconclusive outcome. Cut-off read from the data, not from the text of the source: active = normalized growth mostly below about 0.91 (no sharp cut-off); inconclusive = no clear call, values can overlap the other calls; inactive = mostly above about 0.92. The list shows a part of the results.

Assay: chemical genetic growth profiling, strain panel (AID 1159580);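 note: tested at 20 µM; growth read once vehicle control cultures reached saturation at 30 °C; 1 = growth at the plate median or of vehicle wells; lower values mean less growth of the strain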
Settings: growth OD

Measured: normalized growth

COC1C(O)C(O)C(O)[C@@H](O)C1O (some centres undefined)
inactive: S. cerevisiae deletion strains, locus YJR066W, strain TOR1, hits give low values 0.926 | S. cerevisiae deletion strains, locus YJR075W, strain HOC1, hits give low values 1.01 | S. cerevisiae deletion strains, locus YKL009W, strain mrt4, hits give low values 1.1 | S. cerevisiae deletion strains, locus YKL068W, hits give low values 1.01 | S. cerevisiae deletion strains, locus YKL085W, strain MDH1 (second series), hits give low values 1.02 | S. cerevisiae deletion strains, locus YKL085W, strain MDH1, hits give low values 1.02 | S. cerevisiae deletion strains, locus YKL160W, strain elf1, hits give low values 0.968 | S. cerevisiae deletion strains, locus YKL190W, strain CNB1, hits give low values 1.01 | S. cerevisiae deletion strains, locus YKR001C, strain vps1, hits give low values 1.05 | S. cerevisiae deletion strains, locus YKR026C, strain gcn3, hits give low values 0.978 | S. cerevisiae deletion strains, locus YKR091W, strain srl3, hits give low values 0.972 | S. cerevisiae deletion strains, locus YLL001W, strain dnm1, hits give low values 0.944 | S. cerevisiae deletion strains, locus YLL026W, hits give low values 0.992 | S. cerevisiae deletion strains, locus YLL041C, strain sdh2, hits give low values 0.978 | S. cerevisiae deletion strains, locus YLR027C, strain aat2, hits give low values 0.969 | S. cerevisiae deletion strains, locus YLR039C, strain RIC1, hits give low values 1.07 | S. cerevisiae deletion strains, locus YLR058C, strain SHM2, hits give low values 1.01 | S. cerevisiae deletion strains, locus YLR102C, strain apc9, hits give low values 1.02 | S. cerevisiae deletion strains, locus YLR113W, strain HOG1, hits give low values 0.97 | S. cerevisiae deletion strains, locus YLR221C, strain rsa3, hits give low values 0.965 | S. cerevisiae deletion strains, locus YLR258W, strain gsy2, hits give low values 0.979 | S. cerevisiae deletion strains, locus YLR262C, strain YPT6 (second series), hits give low values 0.971 | S. cerevisiae deletion strains, locus YLR262C, strain YPT6, hits give low values 1.03 | S. cerevisiae deletion strains, locus YLR268W, strain sec22, hits give low values 1.05 | S. cerevisiae deletion strains, locus YLR320W, strain mms22, hits give low values 0.963 | S. cerevisiae deletion strains, locus YLR330W, strain CHS5, hits give low values 1.01 | S. cerevisiae deletion strains, locus YLR342W, strain FKS1 (second series), hits give low values 1.08 | S. cerevisiae deletion strains, locus YLR342W, strain FKS1, hits give low values 0.973 | S. cerevisiae deletion strains, locus YLR357W, strain rsc2, hits give low values 0.959 | S. cerevisiae deletion strains, locus YLR370C, strain arc18, hits give low values 0.971 | S. cerevisiae deletion strains, locus YLR371W, strain rom2, hits give low values 1.02 | S. cerevisiae deletion strains, locus YLR384C, strain iki3, hits give low values 0.96 | S. cerevisiae deletion strains, locus YLR418C, strain cdc73, hits give low values 1.06 | S. cerevisiae deletion strains, locus YML016C, strain PPZ1, hits give low values 1.01 | S. cerevisiae deletion strains, locus YML032C, strain rad52, hits give low values 1.04 | S. cerevisiae deletion strains, locus YML120C, strain ndi1, hits give low values 0.97 | S. cerevisiae deletion strains, locus YML124C, strain tub3, hits give low values 1.02 | S. cerevisiae deletion strains, locus YMR058W, strain fet3, hits give low values 0.973 | S. cerevisiae deletion strains, locus YMR078C, strain ctf18, hits give low values 1.01 | S. cerevisiae deletion strains, locus YMR125W, strain sto1, hits give low values 0.958 | S. cerevisiae deletion strains, locus YMR129W, hits give low values 0.976 | S. cerevisiae deletion strains, locus YMR205C, strain PFK2, hits give low values 0.966 | S. cerevisiae deletion strains, locus YMR223W, strain ubp8, hits give low values 1 | S. cerevisiae deletion strains, locus YMR231W, strain pep5, hits give low values 0.971 | S. cerevisiae deletion strains, locus YMR263W, strain SAP30, hits give low values 0.997 | S. cerevisiae deletion strains, locus YMR307W, strain GAS1, hits give low values 1.05 | S. cerevisiae deletion strains, locus YNL067W, strain RPL9B, hits give low values 0.998 | S. cerevisiae deletion strains, locus YNL071W, strain lat1, hits give low values 0.973 | S. cerevisiae deletion strains, locus YNL128W, strain TEP1, hits give low values 1.03 | S. cerevisiae deletion strains, locus YNL183C, strain NPR1, hits give low values 0.962 | S. cerevisiae deletion strains, locus YNL209W, strain ssb2, hits give low values 0.987 | S. cerevisiae deletion strains, locus YNL233W, strain BNI4, hits give low values 1.01 | S. cerevisiae deletion strains, locus YNL248C, strain rpa49, hits give low values 0.976 | S. cerevisiae deletion strains, locus YNL250W, strain rad50, hits give low values 1.02 | S. cerevisiae deletion strains, locus YNL271C, strain bni1, hits give low values 1.01 | S. cerevisiae deletion strains, locus YNL298W, strain CLA4, hits give low values 1.03 | S. cerevisiae deletion strains, locus YNL307C, strain MCK1, hits give low values 1.02 | S. cerevisiae deletion strains, locus YNL322C, strain KRE1 (second series), hits give low values 0.97 | S. cerevisiae deletion strains, locus YNR049C, strain mso1, hits give low values 0.979 | S. cerevisiae deletion strains, locus YNR052C, strain pop2, hits give low values 1.01 | S. cerevisiae deletion strains, locus YOL012C, strain htz1 1.17 | S. cerevisiae deletion strains, locus YOL147C, strain pex11, hits give low values 1.01 | S. cerevisiae deletion strains, locus YOR001W, strain rrp6, hits give low values 0.995 | S. cerevisiae deletion strains, locus YOR061W, strain CKA2, hits give low values 1.02 | S. cerevisiae deletion strains, locus YOR069W, strain VPS5, hits give low values 1.01 | S. cerevisiae deletion strains, locus YOR070C, strain gyp1, hits give low values 1 | S. cerevisiae deletion strains, locus YOR080W, strain dia2, hits give low values 0.979 | S. cerevisiae deletion strains, locus YOR083W, strain WHI5, hits give low values 0.964 | S. cerevisiae deletion strains, locus YOR106W, strain vam3, hits give low values 0.96 | S. cerevisiae deletion strains, locus YOR136W, strain idh2, hits give low values 1.03 | S. cerevisiae deletion strains, locus YOR144C, strain elg1, hits give low values 1.01 | S. cerevisiae deletion strains, locus YOR184W, strain ser1, hits give low values 1.03 | S. cerevisiae deletion strains, locus YOR231W, strain MKK1, hits give low values 0.977 | S. cerevisiae deletion strains, locus YOR265W, strain rbl2, hits give low values 0.989 | S. cerevisiae deletion strains, locus YOR270C, strain vph1, hits give low values 0.985 | S. cerevisiae deletion strains, locus YOR290C, strain snf2, hits give low values 0.913 | S. cerevisiae deletion strains, locus YOR316C, strain cot1, hits give low values 1.02 | S. cerevisiae deletion strains, locus YPL051W, strain arl3, hits give low values 0.97 | S. cerevisiae deletion strains, locus YPL055C, strain LGE1, hits give low values 1.02 | S. cerevisiae deletion strains, locus YPL078C, strain atp4, hits give low values 0.965 | S. cerevisiae deletion strains, locus YPL106C, strain sse1, hits give low values 0.949 | S. cerevisiae deletion strains, locus YPL240C, strain hsp82, hits give low values 0.986 | S. cerevisiae deletion strains, locus YPL256C, strain CLN2, hits give low values 0.93 | S. cerevisiae deletion strains, locus YPR119W, strain clb2, hits give low values 1.02 | S. cerevisiae deletion strains, locus YPR141C, strain kar3, hits give low values 1.03 | S. cerevisiae deletion strains, locus YPR163C, strain tif3, hits give low values 1.02 | S. cerevisiae deletion strains, locus YPR167C, strain met16, hits give low values 1.05 | S. cerevisiae deletion strains, strain wtn01, hits give low values 1.06 | S. cerevisiae strains, strain wild type, hits give low values 1.01
